Source: PubChem
In the library only some 9.2% were active in any assay of this set; here they are far more common.
ELG1 DNA repair: blocks ELG1-dependent DNA repair in HEK293T cells; HEK293T ELG1-luciferase reporter, luminescence, 16 h; DNA damage induced by 5-fluorouridine; Potency, µM (doses to about 46.1 µM), for inactives: at the top dose activity change, negative = inhibition, most hits filed as inhibitors; 330,000 compounds, 2.3% hits; AID 504467; note: % is set by controls: 0 for no effect and ±100 for the full control effect; nearly all actives have a fitted effect of over 55% in size
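DMSO vehicle served as the neutral condition. Each well held 2,000 cells given 5-fluorouridine plus compound; after 16 hr at 37 °C/5% CO2, ONE-Glo was added and luciferase measured 30 min later.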
SMN2 splice enh: increases expression of the SMN2 splice variant; HEK293 SMN2-luciferase splicing reporter, luminescence, 30-36 h; Potency, µM (highest dose often 46.1 µM), for inactives: top-dose activity change, positive = activation, usual class: activators; 210,000 compounds, 2.8% hits; AID 1458; note: % of control where 0% means no effect; nearly all actives have a fitted effect of over 55% in size
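HEK293 cells carry an SMN2 minigene-luciferase reporter in which exon 7 inclusion puts luciferase in frame. Cells were seeded at 2000 cells/well, attached for 10-12 hours, then exposed to compounds for 30-36 hours at 37C before ONE-Glo luminescence.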
NPC1 promoter act: activates the NPC1 promoter; 320,000 compounds, 2.4% hits; Huh7 NPC1 promoter luciferase reporter, 24 h; Potency, µM (series often up to 9.22 µM), inactives show at the highest dose activation, most hits filed as activators; note: % of control where 0% means no effect; nearly all actives have a fitted effect of over 60% in size
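Cells: Huh7 expressing luciferase under the NPC1 promoter, 1500/well. Seeded 2 h, compound added, incubated 24 h at 37 °C. Luciferase reagent, 10 min ambient, then luminescence.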
FLuc counter: inhibits or activates purified firefly luciferase, miR-21 counter-screen; purified FLuc, Km substrates, luminescence inhibition; 360,000 compounds, 6.9% hits; P08659; Potency, µM (highest dose often 57.5 µM), for inactives: at the highest dose activity change, negative = inhibition, hits mostly inhibitors;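 note: plate controls were vehicle for no effect and reference inhibitor for full effect; nearly all actives have a fitted effect of over 55% in size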
Target sequence (P08659 whole entry, looked up): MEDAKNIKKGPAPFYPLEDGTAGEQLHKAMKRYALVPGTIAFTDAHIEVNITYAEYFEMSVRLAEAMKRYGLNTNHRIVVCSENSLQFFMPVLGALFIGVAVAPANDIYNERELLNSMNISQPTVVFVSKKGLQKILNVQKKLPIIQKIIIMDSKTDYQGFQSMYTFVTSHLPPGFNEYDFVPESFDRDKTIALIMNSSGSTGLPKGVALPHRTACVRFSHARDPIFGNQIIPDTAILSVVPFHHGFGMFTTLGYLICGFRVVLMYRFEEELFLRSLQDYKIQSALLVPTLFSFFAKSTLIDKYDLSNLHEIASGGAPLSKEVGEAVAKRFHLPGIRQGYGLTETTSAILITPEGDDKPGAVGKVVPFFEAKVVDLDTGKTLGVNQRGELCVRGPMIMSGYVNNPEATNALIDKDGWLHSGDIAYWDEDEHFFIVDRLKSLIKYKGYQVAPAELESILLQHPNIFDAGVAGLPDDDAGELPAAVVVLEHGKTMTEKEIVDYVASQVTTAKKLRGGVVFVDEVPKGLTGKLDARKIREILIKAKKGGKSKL
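Purified P. pyralis luciferase, 10 nM final, with Km-level 10 uM D-luciferin and 10 uM ATP in 50 mM Tris acetate pH 7.5, 10 mM Mg acetate, 0.01% Tween-20, 0.05% BSA; 6-point qHTS titration about 60 µM downward; luminescence read.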
ELG1 genotoxic: genotoxicity induction in ELG1-luciferase HEK293T cells. 330,000 compounds, 1.3% hits. AID 504466. Potency, µM (highest dose often 46 µM), for the others: at the highest dose activity change, positive = activation, usual class: activators. HEK293T ELG1-luciferase reporter, luminescence, 16 h; note: % of control where 0% means no effect; nearly all actives have a fitted effect of over 60% in size
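HEK293T cells expressing luciferase-tagged ELG1 were exposed to compound or DMSO vehicle for 16 hr at 37 °C and 5% CO2. Luciferase activity was then measured with ONE-Glo after 30 min at room temperature.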
Rab9 promoter act: activates the Rab9 promoter; Potency, µM (series often up to 9.22 µM), for the others: at the highest dose activation, negative = inhibition, actives largely listed as activators; 320,000 compounds, 2.8% hits; Huh7 Rab9 promoter-luciferase reporter, luminescence, 24 h; note: % of control where 0% means no effect; nearly all actives have a fitted effect of over 60% in size
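Cells were plated at 1500 per well in reduced-serum medium with 10% FBS and left 2 h. Compound in DMSO was then added for 24 h at 37 °C. Reporter signal was read by luminescence after 10 min with luciferase detection reagent.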
Active calls of the source: *; ? = inconclusive; . = no result shown; [ ] = another dose, or the depositor's remark. Calls come from the whole dose curve; as a rule, active = well fitted curve in the direction sought with a large enough effect; inconclusive = small, poorly fitted or top-dose-only effect, or another doubt; inactive = no such curve, though single readings can be large; an effect the other way counts as inactive or inconclusive. Potency is the fitted concentration of half-maximal effect.

SMILES | ELG1 DNA repair | SMN2 splice enh | NPC1 promoter act | FLuc counter | ELG1 genotoxic | Rab9 promoter act
Cc1ccc(COc2ccccc2-c2cc(C(=O)N/N=C/c3cccnc3)[nH]n2)cc1 | 23µM* | . | -27% | -6% | -15% | -21%
CC1CCN(S(=O)(=O)c2ccc3c(c2)CCN3C(=O)Nc2ccc(Br)cc2)CC1 | . | -5% | . | -6% | . | .
Cc1ccc(C(=O)OCC(=O)c2ccc(Cl)s2)s1 | ? | . | 1% | 2.7µM* | ? | 21%
CCOc1cc2sc(N3CCC(C(=O)NCCCN4CCCC4=O)CC3)nc2cc1Br | 11% | . | 15% | 15µM* | -3% | 1%
CN(c1ccccc1)S(=O)(=O)c1cccc(NC(=O)c2ccc3ncsc3c2)c1 | 15µM* | . | -7% | -4% | -10% | -13%
Cc1nc2ccccn2c1-c1csc(Nc2cccc(O)c2)n1 | ? | . | 1% | -7% | 2% | -1%
CSc1cccc(NC(=O)CC(c2ccc(F)cc2)N2Cc3ccccc3C2=O)c1 (stereo not given) | . | . | . | -11% | . | .
CCCCNC(=O)c1sc2ncnc(N3CCc4ccccc4C3)c2c1C | ? | 1% | 3% | -3% | -4% | -7%
CCOc1ccc(C(=O)NCc2nc3cccnc3n2Cc2ccc(F)cc2)cc1OCC | . | . | . | 0% | . | .
CC(=O)c1cccc(NC(=O)C2CCN(S(=O)(=O)c3cccs3)CC2)c1 | ? | -3% | 0% | 5% | -6% | -5%
O=C(N/N=C/c1cn(-c2cccs2)nc1-c1ccccc1)c1ccccc1O | ? | . | -2% | 9.5µM* | -2% | -4%
O=C1N[C@@H](Cc2c[nH]c3ccccc23)COC(=O)[C@@H](Cc2ccc(F)cc2)C/C=C\C[C@H]1CC(=O)N(CCO)Cc1ccccc1 | 18µM* | . | . | . | -11% | .
O=C(/C=C/c1ccc(F)cc1)NC(=S)N1CCN(c2ccccn2)CC1 | 18% | . | ? | 21µM* | 10% | 2.5µM*
Cn1c(=O)c2c(nc(Br)n2Cc2ccccc2Cl)n(C)c1=O | -7% | -20% | -3% | 2% | -9% | -9%
O=c1oc2ccccc2c2oc3cc(O)c(O)cc3c12 | ? | -3% | 11% | 21µM* | ? | 15%
O=C1Nc2ccccc2SC1c1ccccc1 (stereo not given) | 8% | . | 1% | -1% | 0% | -2%
Cc1ccc(CSc2nccc(-c3c(C)nc4ccccn34)n2)cc1 | 15µM* | . | -2% | 0% | -17% | -14%
COc1cc(O)c2c(=O)c3c(OC)c(O)ccc3oc2c1 | ? | . | 2% | 19µM* | ? | 8%
CCOc1ccc(OCCC(=O)NNC(=O)c2cc(OC)c(OC)c(OC)c2)cc1 | ? | . | -4% | -4% | 1% | 2%
COc1cccc(NC(=O)CN(C)C(=O)c2c(C)nn(-c3ccccc3)c2Cl)c1 | -25% | . | -1% | -1% | 1% | 1%
COc1cc(/C=C2\CCC/C(=C\c3ccc(O)c(OC)c3)C2=O)ccc1O | ? | . | -4% | 19µM* | -11% | -13%
CCOC(=O)Cc1cc(=O)n(-c2nc3ccccc3s2)[nH]1 | 13% | 12% | -4% | 24µM* | 2% | 6%
CC(C)(C)c1csc(N/N=C/c2ccc(O)cc2)n1 | ? | . | 29% | 21µM* | ? | ?
CC1CCc2nc(NC(=O)CN3CCN(Cc4ccc5c(c4)OCO5)CC3)sc2C1 (stereo not given) | 12µM* | -95% | -2% | 5% | -9% | -22%
COCn1c(-c2ccc(OC)cc2)nc2ccccc21 | ? | 14µM* | ? | 6µM* | ? | 2.5µM*
Brc1ccccc1/C=N/N1CCCCC1 | 4% | . | -1% | -20% | -1% | -5%[1.84 µM]
